From PubChem BioAssay AID1159580 (chemical genetic matrix, 2015)
About 2,000 (36%) of roughly 5,500 compounds were called active. About 18% were inconclusive and are not listed. Rule as the data show it: active = normalized growth mostly below about 0.91 (no sharp cut-off); inconclusive = no clear call, values can overlap the other calls; inactive = mostly above about 0.92. The list shows a part of the results.

Assay: chemical genetic growth profiling, strain panel (AID 1159580);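 also: tested at 20 µM; growth read once vehicle control cultures reached saturation at 30 °C; 1 = growth at the plate median or of vehicle wells; lower values mean less growth of the strain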
Details: S. cerevisiae deletion strains, growth OD

Measured: normalized growth

O=c1ccc2ccc(O)cc2o1
inactive: locus YAL021C, strain ccr4, active compounds read low 1.05 | locus YAL026C, strain drs2, active compounds read low 0.984 | locus YAL030W, strain snc1, active compounds read low 0.999 | locus YBL061C, strain skt5, active compounds read low 0.991 | locus YBR009C, strain hhf1, active compounds read low 1.01 | locus YBR023C, strain chs3, active compounds read low 1.01 | locus YBR171W, strain sec66, active compounds read low 0.987 | locus YBR231C, strain swc5, active compounds read low 0.976 | locus YBR279W, strain paf1, active compounds read low 1.01 | locus YCL011C, strain gbp2, active compounds read low 1.01 | locus YCL016C, strain dcc1, active compounds read low 1.02 | locus YCL069W, strain vba3, active compounds read low 0.996 | locus YCR088W, strain abp1, active compounds read low 0.996 | locus YDL005C, strain med2, active compounds read low 0.981 | locus YDL040C, strain nat1, active compounds read low 0.988 | locus YDR001C, strain nth1, active compounds read low 0.988 | locus YDR069C, strain doa4, active compounds read low 0.993 | locus YDR137W, strain rgp1, active compounds read low 1.02 | locus YDR159W, strain sac3, active compounds read low 0.972 | locus YDR195W, strain ref2 0.942 | locus YDR297W, strain sur2, active compounds read low 0.986 | locus YDR334W, strain swr1, active compounds read low 0.985 | locus YDR335W, strain msn5, active compounds read low 1 | locus YDR392W, strain spt3, active compounds read low 0.96 | locus YEL003W, strain gim4, active compounds read low 0.988 | locus YEL037C, strain rad23, active compounds read low 0.985 | locus YEL061C, strain CIN8 (second series), active compounds read low 0.989 | locus YER015W, strain faa2, active compounds read low 1.01 | locus YER016W, strain bim1, active compounds read low 0.996 | locus YER111C, strain swi4, active compounds read low 0.981 | locus YER155C, strain BEM2 (second series), active compounds read low 0.986 | locus YFR010W, strain ubp6, active compounds read low 0.976 | locus YGL167C, strain pmr1, active compounds read low 0.99 | locus YGL173C, strain kem1, active compounds read low 0.988 | locus YGL227W, strain vid30, active compounds read low 0.983 | locus YGL240W, strain doc1, active compounds read low 0.976 | locus YGL253W, strain hxk2, active compounds read low 0.972 | locus YHR013C, strain ard1, active compounds read low 0.997 | locus YHR027C, strain rpn1, active compounds read low 0.981 | locus YHR142W, strain chs7, active compounds read low 1.01 | locus YJL092W, strain hpr5, active compounds read low 0.994 | locus YJL095W, strain BCK1 (second series), active compounds read low 1 | locus YJL115W, strain asf1, active compounds read low 0.985 | locus YJL129C, strain trk1, active compounds read low 0.972 | locus YJL154C, strain vps35, active compounds read low 0.988 | locus YJL164C, strain tpk1, active compounds read low 1.01 | locus YJL166W, strain qcr8, active compounds read low 1 | locus YKL160W, strain elf1, active compounds read low 1.01 | locus YKR026C, strain gcn3, active compounds read low 0.991 | locus YKR091W, strain srl3, active compounds read low 0.992 | locus YLL001W, strain dnm1, active compounds read low 1.01 | locus YLL026W, active compounds read low 1 | locus YLL041C, strain sdh2, active compounds read low 0.992 | locus YLR027C, strain aat2, active compounds read low 1.01 | locus YLR221C, strain rsa3, active compounds read low 0.98 | locus YLR258W, strain gsy2, active compounds read low 1.03 | locus YLR262C, strain YPT6 (second series), active compounds read low 1.01 | locus YLR320W, strain mms22, active compounds read low 0.975 | locus YLR342W, strain FKS1, active compounds read low 1 | locus YLR357W, strain rsc2, active compounds read low 0.996 | locus YLR370C, strain arc18, active compounds read low 1 | locus YLR384C, strain iki3, active compounds read low 0.988 | locus YML120C, strain ndi1, active compounds read low 1.01 | locus YMR058W, strain fet3, active compounds read low 0.99 | locus YMR125W, strain sto1, active compounds read low 1.01 | locus YMR129W, active compounds read low 0.993 | locus YMR205C, strain PFK2, active compounds read low 1.02 | locus YMR231W, strain pep5, active compounds read low 0.982 | locus YNL071W, strain lat1, active compounds read low 1 | locus YNL209W, strain ssb2, active compounds read low 1.01 | locus YNL248C, strain rpa49, active compounds read low 0.999 | locus YNL322C, strain KRE1 (second series), active compounds read low 0.996 | locus YNR049C, strain mso1, active compounds read low 0.979 | locus YOR001W, strain rrp6, active compounds read low 0.931 | locus YOR070C, strain gyp1, active compounds read low 0.999 | locus YOR080W, strain dia2, active compounds read low 0.992 | locus YOR083W, strain WHI5, active compounds read low 1.03 | locus YOR106W, strain vam3, active compounds read low 1.03 | locus YOR265W, strain rbl2, active compounds read low 0.994 | locus YOR270C, strain vph1, active compounds read low 0.985 | locus YOR290C, strain snf2, active compounds read low 1 | locus YPL051W, strain arl3, active compounds read low 0.997 | locus YPL078C, strain atp4, active compounds read low 1.01 | locus YPL106C, strain sse1, active compounds read low 1.03 | locus YPL240C, strain hsp82, active compounds read low 0.998
